Activity calls are given as the source filed them.
Tests used:
[1] = target: Albumin (Bos taurus) (UniProt P02769); assay: compounds binding labelled BSA control protein – biochemical, small-molecule microarray, Alexa647 label, 635/667 nm fluorescence, artefact control for SMM control protein annotation, profiling panel (AID 1118); conditions: BSA-A647 binding, fluorescence 635 nm, higher = more signal;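 note: score merges 667 nm emission intensity and signal-to-noise per printed compound spot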
[2] = probe aXIP binding to arrayed compounds – biochemical, NeuroSMM set, 635/667 nm fluorescence, primary screen (AID 1119); conditions: small-molecule microarray, higher = more signal, called active from +8 up or from −8 down;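 note: probe is the protein aXip251-270 applied at 1 µg/mL to compound-printed slides; binding of probe to printed compounds measured as 667 nm fluorescence plus signal to noise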
[3] = probe aNOTCH3 binding on compound microarray – biochemical, small-molecule microarray, 635/667 nm fluorescence, primary screen (AID 1120); conditions: higher = more signal;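 note: probe is a biotin-tagged antibody raised against NOTCH3 rather than NOTCH3 protein; score merges spot fluorescence near 667 nm with spot signal to noise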
[4] = probe aNOTCH2 binding on compound microarray – biochemical, small-molecule microarray, 635/667 nm fluorescence, primary screen (AID 1121); conditions: higher = more signal;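 note: score merges feature fluorescence read at 667 nm with its signal to noise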
[5] = target: Carbonic anhydrase 2 (Homo sapiens) (UniProt P00918); assay: compounds binding carbonic anhydrase 2 – biochemical, small-molecule microarray, Alexa647-labelled CAII, profiling panel (AID 1122); conditions: CAII-A647 binding fluorescence, higher = more signal
[6] = COS7 lysate on small-molecule microarray, probe aHis, 635 nm (AID 1123); conditions: COS7 cell lysate, fluorescence, higher = more signal;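 note: z-score combines 667nm fluorescence intensity with signal-to-noise per printed compound spot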
[7] = probe aLAP1 signal on lysate-treated microarray – cell lysate, small-molecule microarray, COS7 lysate, primary screen (AID 1124); conditions: probe aLAP1, fluorescence, higher = more signal;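 note: lysate comes from COS7 cells expressing LAP1 and is applied at 0.3 µg/mL; score merges spot fluorescence near 667 nm with signal-to-noise over triplicate slides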
[8] = test system: Sam68 (KHDRBS1); assay: compounds binding KHDRBS1 protein – biochemical, small-molecule microarray, 635 nm fluorescence, primary screen (AID 1125); conditions: higher = more signal;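 note: score merges 667 nm channel intensity with signal to noise over triplicate slides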
[9] = test system: Chordin-like protein 2 (CHRDL2); assay: compounds binding chordin-like 2 – biochemical, small-molecule microarray, 635 nm fluorescence, primary screen (AID 1126); conditions: fluorescence 635 nm, higher = more signal;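 note: printed compound slides probed with Chrdl2 protein at 4 µg/mL for 1 h at 4 C; score merges 667 nm emission intensity with signal to noise over three replicate slides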
[10] = target: Concanavalin-A (Canavalia ensiformis) (UniProt P02866); assay: compounds binding concanavalin A lectin – biochemical, small-molecule microarray, Alexa647 label, 635 nm, artefact control for SMM control protein annotation, primary screen (AID 1127); conditions: ConA-A647 binding fluorescence, higher = more signal;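 note: z combines 667 nm emission intensity with signal-to-noise across three replicate slides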
Sequence of Concanavalin-A (Canavalia ensiformis) (P02866 whole entry, looked up): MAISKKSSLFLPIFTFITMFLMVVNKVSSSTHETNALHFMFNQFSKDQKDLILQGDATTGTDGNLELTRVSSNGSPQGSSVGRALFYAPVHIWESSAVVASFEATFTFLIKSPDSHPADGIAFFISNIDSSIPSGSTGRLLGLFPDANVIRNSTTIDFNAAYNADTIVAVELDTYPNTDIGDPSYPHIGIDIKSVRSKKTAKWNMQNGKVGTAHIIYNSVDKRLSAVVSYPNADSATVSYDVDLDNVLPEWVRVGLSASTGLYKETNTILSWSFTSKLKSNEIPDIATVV

[11] = compounds binding Alexa647 anti-His antibody – biochemical, small-molecule microarray, 635 nm fluorescence, artefact control for SMM control protein annotation, primary screen (AID 1128); conditions: higher = more signal;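 note: score merges feature fluorescence with signal-to-noise for each printed compound spot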
[12] = test system: Human papillomavirus type 1a E7 protein (residues 1-88); assay: HPV1a E7 small-molecule binders, primary screen, biochemical, small-molecule microarray, residues 1-88, 635 nm (AID 1129); conditions: small-molecule microarray binding, fluorescence 635 nm; higher = more signal
[13] = target: Focal adhesion kinase 1 (Homo sapiens) (UniProt Q05397); assay: PTK2 protein binding on printed compound slides – biochemical, small-molecule microarray, 635/667 nm fluorescence, BSA, DTT, primary screen (AID 1130); conditions: 635 nm fluorescence, higher = more signal;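 note: composite of spot emission at 667 nm and signal to noise over triplicate slides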
Sequence of Focal adhesion kinase 1 (Homo sapiens) (Q05397 whole entry, looked up): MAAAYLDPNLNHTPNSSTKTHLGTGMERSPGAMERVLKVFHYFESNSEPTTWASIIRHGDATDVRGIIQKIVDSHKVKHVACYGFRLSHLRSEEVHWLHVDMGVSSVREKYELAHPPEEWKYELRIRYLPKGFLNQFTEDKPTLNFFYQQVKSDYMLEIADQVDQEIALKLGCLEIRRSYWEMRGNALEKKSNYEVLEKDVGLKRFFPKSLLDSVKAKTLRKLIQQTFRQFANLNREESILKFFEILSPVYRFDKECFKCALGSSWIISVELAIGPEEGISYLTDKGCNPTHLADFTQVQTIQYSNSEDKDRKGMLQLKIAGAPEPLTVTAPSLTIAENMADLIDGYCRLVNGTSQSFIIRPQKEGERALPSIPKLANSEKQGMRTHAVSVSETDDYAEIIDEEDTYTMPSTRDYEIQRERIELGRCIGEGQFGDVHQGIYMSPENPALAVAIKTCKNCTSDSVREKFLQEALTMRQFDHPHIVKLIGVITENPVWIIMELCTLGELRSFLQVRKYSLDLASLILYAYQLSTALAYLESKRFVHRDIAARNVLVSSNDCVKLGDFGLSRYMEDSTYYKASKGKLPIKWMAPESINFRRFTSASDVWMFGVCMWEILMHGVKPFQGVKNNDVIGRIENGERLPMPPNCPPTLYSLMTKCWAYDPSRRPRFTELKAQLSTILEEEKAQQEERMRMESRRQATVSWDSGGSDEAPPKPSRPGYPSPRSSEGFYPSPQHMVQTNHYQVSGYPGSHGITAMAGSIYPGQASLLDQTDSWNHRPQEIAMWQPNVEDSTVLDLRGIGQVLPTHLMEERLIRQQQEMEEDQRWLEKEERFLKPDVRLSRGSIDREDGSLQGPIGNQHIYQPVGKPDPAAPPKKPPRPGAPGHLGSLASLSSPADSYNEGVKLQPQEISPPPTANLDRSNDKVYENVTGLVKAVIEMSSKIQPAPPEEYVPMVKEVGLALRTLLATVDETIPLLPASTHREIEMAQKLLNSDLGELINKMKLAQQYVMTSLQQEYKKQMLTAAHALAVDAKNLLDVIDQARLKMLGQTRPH

[14] = test system: Fibrinogen (Alexa647-labelled); assay: Alexa647-fibrinogen binding to printed small molecules – biochemical, small-molecule microarray, 635/667 nm fluorescence, artefact control for SMM control-protein annotation, profiling panel (AID 1131); conditions: fibrinogen-A647 binding fluorescence, higher = more signal;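 note: z-score merges 667 nm fluorescence with per-spot signal-to-noise over triplicate slides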
[15] = target: Follistatin (Homo sapiens) (UniProt P19883); assay: FST protein binding to printed compounds – biochemical, small-molecule microarray, 635/667 nm fluorescence, primary screen (AID 1132); conditions: 635 nm fluorescence, higher = more signal
Sequence of Follistatin (Homo sapiens) (P19883 whole entry, looked up): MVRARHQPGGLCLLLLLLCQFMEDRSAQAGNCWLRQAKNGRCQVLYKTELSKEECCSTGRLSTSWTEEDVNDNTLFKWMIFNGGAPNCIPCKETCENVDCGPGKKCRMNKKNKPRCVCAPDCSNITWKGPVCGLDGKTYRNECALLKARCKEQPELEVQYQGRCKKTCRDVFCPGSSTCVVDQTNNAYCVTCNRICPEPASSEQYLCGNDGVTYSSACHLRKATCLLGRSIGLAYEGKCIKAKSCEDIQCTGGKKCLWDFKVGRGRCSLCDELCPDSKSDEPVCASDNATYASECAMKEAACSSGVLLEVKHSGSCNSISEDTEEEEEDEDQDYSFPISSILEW

[16] = target: Fibroblast growth factor 2 (Homo sapiens) (UniProt P09038); assay: basic fibroblast growth factor binding to printed compounds – biochemical, small-molecule microarray, 635/667 nm fluorescence, primary screen (AID 1133); conditions: FGF2, fluorescence 635/667, higher = more signal
Sequence of Fibroblast growth factor 2 (Homo sapiens) (P09038 whole entry, looked up): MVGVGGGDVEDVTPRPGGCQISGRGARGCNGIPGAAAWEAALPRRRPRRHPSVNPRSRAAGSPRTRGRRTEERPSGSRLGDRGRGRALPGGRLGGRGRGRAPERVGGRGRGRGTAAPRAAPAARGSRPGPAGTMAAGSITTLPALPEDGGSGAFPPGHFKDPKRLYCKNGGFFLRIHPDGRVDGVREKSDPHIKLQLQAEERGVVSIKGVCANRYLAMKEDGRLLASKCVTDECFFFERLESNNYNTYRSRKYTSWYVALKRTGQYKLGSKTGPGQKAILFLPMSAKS

[17] = JC-1 mitochondrial potential readout, lung cancer cells – cell-based, A549, JC-1 fluorescence, basal, 24 h, 100 nL, profiling panel (AID 1138); conditions: higher = more signal;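 note: A549 lung adenocarcinoma cells under basal conditions with no added stimulus; test concentration not given here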
[18] = test system: Lefty1; assay: Lefty1 protein binding to printed compounds – biochemical, small-molecule microarray, 635/667 nm fluorescence, primary screen (AID 1139); conditions: fluorescence 635/667, higher = more signal
[19] = test system: wheat germ agglutinin (Triticum aestivum), Alexa647-labelled; assay: Alexa647-WGA lectin binding to printed small molecules – biochemical, small-molecule microarray, 635/667 nm fluorescence, artefact control for SMM control-protein annotation, profiling panel (AID 1140); conditions: WGA-A647 binding, 635 nm fluorescence, higher = more signal;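 note: score merges 667 nm feature emission with signal to noise over triplicate slides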
[20] = target: Luciferin 4-monooxygenase (Photinus pyralis) (UniProt P08659); assay: inhibition of purified Photinus pyralis luciferase – biochemical, luminescence, purified enzyme, 2006 set, primary screen (AID 1141); conditions: purified firefly luciferase, SteadyGlo luminescence, 30 min; higher = more signal, called active from +8 up or from −8 down;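 note: cell-free assay with purified firefly luciferase at 100 ng per well in PBS; test concentration not given here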
Sequence of Luciferin 4-monooxygenase (Photinus pyralis) (P08659 whole entry, looked up): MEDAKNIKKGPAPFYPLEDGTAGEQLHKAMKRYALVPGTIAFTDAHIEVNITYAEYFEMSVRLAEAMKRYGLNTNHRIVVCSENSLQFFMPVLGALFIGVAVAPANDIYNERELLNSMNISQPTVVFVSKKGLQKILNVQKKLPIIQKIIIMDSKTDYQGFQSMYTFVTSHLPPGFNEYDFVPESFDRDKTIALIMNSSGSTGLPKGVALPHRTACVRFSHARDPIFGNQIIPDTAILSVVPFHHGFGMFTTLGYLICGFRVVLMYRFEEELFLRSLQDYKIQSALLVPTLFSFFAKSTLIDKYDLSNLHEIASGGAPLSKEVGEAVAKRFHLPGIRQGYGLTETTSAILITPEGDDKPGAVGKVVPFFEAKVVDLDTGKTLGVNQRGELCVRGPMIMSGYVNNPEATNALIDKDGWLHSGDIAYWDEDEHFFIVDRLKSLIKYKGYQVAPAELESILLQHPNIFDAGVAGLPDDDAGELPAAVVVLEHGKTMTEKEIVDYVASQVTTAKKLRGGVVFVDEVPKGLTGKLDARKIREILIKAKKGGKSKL

Sequence of Albumin (Bos taurus) (P02769 whole entry, looked up): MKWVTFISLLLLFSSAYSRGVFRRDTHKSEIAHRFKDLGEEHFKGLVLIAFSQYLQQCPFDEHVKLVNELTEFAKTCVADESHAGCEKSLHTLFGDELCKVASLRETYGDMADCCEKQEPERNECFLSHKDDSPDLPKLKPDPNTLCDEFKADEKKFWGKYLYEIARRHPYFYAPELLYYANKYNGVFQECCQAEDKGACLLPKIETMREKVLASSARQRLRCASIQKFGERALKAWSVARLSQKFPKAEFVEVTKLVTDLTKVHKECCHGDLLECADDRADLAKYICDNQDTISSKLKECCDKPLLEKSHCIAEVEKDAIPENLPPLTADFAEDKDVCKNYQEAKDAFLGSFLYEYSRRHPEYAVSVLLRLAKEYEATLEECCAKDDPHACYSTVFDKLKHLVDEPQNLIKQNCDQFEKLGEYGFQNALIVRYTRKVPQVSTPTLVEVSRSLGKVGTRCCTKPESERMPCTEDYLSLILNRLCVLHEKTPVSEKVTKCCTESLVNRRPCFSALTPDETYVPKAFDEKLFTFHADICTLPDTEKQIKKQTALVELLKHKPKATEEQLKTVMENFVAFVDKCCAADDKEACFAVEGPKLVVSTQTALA

SMILES	composite z-score [1]	composite Z-score [2]	composite z-score [3]	composite z-score [4]	composite z-score [5]	composite z-score [6]	composite z-score [7]	composite z-score [8]	composite z-score [9]	composite z-score [10]	composite z-score [11]	composite z-score [12]	composite z-score [13]	composite z-score [14]	composite z-score [15]	composite z-score [16]	z-score [17]	composite z-score [18]	composite z-score [19]	z-score [20]
CCN1C(=O)[C@H]2[C@H]3[C@H](O)[C@H](O)CC(=NNC(=O)OCc4ccccc4)[C@H]3CC[C@H]2C1=O	0.185	-0.431 (inactive)	0.0145	-0.129	-0.0576	0.0949	-0.198	-0.813	-0.0255	0.514	0.0371	-0.601	-0.117	0.0307	-0.238	0.215	-0.538	0.235	0.136	0.69 (inactive)
CC(C)=CCCC(C)=CCON=C1C[C@@H](O)[C@@H](O)[C@@H]2[C@@H]3C(=O)N(Cc4ccc5c(c4)OCO5)C(=O)[C@@H]3CC[C@H]12	0.0686	-0.16 (inactive)	0.0568	0.428	0.389	1.17	0.206	0.945	0.957	-0.0491	0.364	0.838	-0.0613	0.855	0.779	0.613	-0.564	1.04	0.793	0.497 (inactive)
CC=CC1=C(CO)[C@H](O)[C@H]2O[C@H]2[C@@H]1O	-0.0712	0.0296 (inactive)	0.213	-0.141	0.17	-0.394	-0.599	0.269	0.753	0.0361	0.343	0.23	-0.401	-0.0599	0.937	0.45	-0.537	0.911	-0.0224	-0.0811 (inactive)
COC(=O)[C@H](C)NC(=O)CCC1CC(OC(=O)NCCc2ccc(F)cc2)CC2(CCCC(COC(=O)NCCc3ccccc3OC)O2)O1 (stereo not given in full)	0.335	0.353 (inactive)	-0.0288	-0.0061	0.244	1.25	0.0635	1.29	0.559	0.924	0.706	1.12	0.0694	0.733	1.18	0.591	0.625	0.554	0.432	0.484 (inactive)
CCOC(=O)[C@H](Cc1ccccc1)NC(=O)CCC1CC(OC(=O)NCc2cccc3ccccc23)CC2(CCCC(COC(=O)NCCc3ccccc3OC)O2)O1 (stereo not given in full)	0.49	-0.564 (inactive)	0.121	-0.126	0.224	0.474	-0.114	1.19	0.241	0.879	0.704	0.79	0.201	0.287	0.798	0.793	-0.538	0.99	0.404	0.821 (inactive)
CO[C@H]1COC(=O)[C@H](C)COC(=O)[C@H](C)NC(=O)CC=C[C@H]1C	-0.642	1.19 (inactive)	-0.131	-0.0051	0.0006	-0.429	0.352	1.04	1.44	-0.581	0.0849	-0.375	-0.315	-1.01	1.41	1.43	0.763	1.36	-0.729	-0.403 (inactive)
O=C1CCCC=C1C(O)c1ccc([N+](=O)[O-])cc1 (stereo not given)	0.265	-0.163 (inactive)	0.0494	-0.148	-0.187	-0.251	0.0252	-0.311	0.0616	-0.343	-0.162	0.154	-0.126	-0.101	-0.102	0.511	-0.115	0.0283	-0.199	-0.171 (inactive)
O=C1[C@H]2[C@H]3[C@H](O)[C@H](O)CC(=NO[C@@H]4O[C@H](CO)[C@@H](O)[C@H](O)[C@H]4O)[C@@H]3CC[C@H]2C(=O)N1c1cccc(Oc2ccccc2)c1	0.29	-0.65 (inactive)	-0.0391	-0.104	-0.0428	0.109	0.106	0.324	0.775	0.588	0.13	0.542	0.0405	0.578	0.858	0.948	-0.728	0.879	0.335	0.825 (inactive)
CCOC(=O)[C@H](CC(C)C)NC(=O)CCC1CC(OC(=O)NCc2ccc3c(c2)OCO3)CC2(CCCC(COC(=O)NCCOc3ccccc3)O2)O1 (stereo not given in full)	0.232	-0.198 (inactive)	0.0469	-0.178	0.166	1.22	-0.248	1.33	0.99	1.14	0.424	1.17	0.0776	1.01	0.829	0.846	0.574	1.61	0.598	0.547 (inactive)
CCOC(=O)CCN1C(=O)[C@H]2[C@H]3[C@H](O)[C@H](O)CC(=NNC(=O)OCc4ccc(OC)cc4)[C@H]3CC[C@H]2C1=O	0.33	0.0321 (inactive)	-0.0328	-0.061	-0.0767	0.205	-0.0428	0.576	0.382	-0.0813	-0.0305	0.568	0.0684	0.446	-0.0495	0.0077	-0.734	0.161	0.282	0.624 (inactive)
CCOC(=O)[C@H](Cc1ccccc1)NC(=O)CCC1CC(OC(=O)NCc2cccc3ccccc23)CC2(CCCC(COC(=O)NCCc3ccc(Cl)cc3)O2)O1 (stereo not given in full)	0.278	-0.413 (inactive)	-0.296	-0.203	0.349	0.37	-0.126	1.08	0.253	1.03	0.486	0.791	0.222	0.78	0.461	0.344	-0.243	0.414	0.556	1.36 (inactive)

From PubChem BioAssay
